According to PubChem BioAssay:
The source made the active and inactive calls.

Key:
[1] = tested on: Plasmodium falciparum Sir2 (PF13_0152, Sir2A); experiment: pfSir2 binders on small-molecule microarrays, primary screen, biochemical, small-molecule microarray, 635 nm fluorescence (AID 1098); conditions: small-molecule microarray binding, fluorescence 635 nm; higher = more signal;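 note: score merges spot fluorescence intensity with its signal-to-noise ratio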
[2] = small-molecule microarray binders of probe aDKK1, primary screen, biochemical, biotinylated probe, 635/667 nm fluorescence (AID 1099); conditions: higher = more signal;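 note: score merges 667nm spot fluorescence with signal to noise across triplicate slides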
[3] = small-molecule microarray binders of probe aCHRDL2, primary screen, biochemical, biotinylated probe, 635/667 nm fluorescence (AID 1100); conditions: higher = more signal
[4] = splicing luciferase reporter signal modulators, primary screen, spliceosome inhibition project, cell-based, HEK293, splice +/- reporter (AID 1101); conditions: luminescence, 24 h, higher = more signal, called active from +8 up or from −8 down;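 note: HEK293 cells carrying a splicing-competent luciferase reporter gene; test concentration not given here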
[5] = target: Fibroblast growth factor 10 (Homo sapiens) (UniProt O15520); experiment: FGF10 binders on small-molecule microarrays, primary screen, biochemical, small-molecule microarray, 635 nm fluorescence (AID 1102); conditions: FGF10 binding, fluorescence 635 nm, higher = more signal
[6] = tested on: glycogen synthase kinase-3 (GSK3A per assay name; protocol says GSK3B); experiment: GSK3 binders on small-molecule microarrays, primary screen, biochemical, small-molecule microarray, 635 nm fluorescence, GSK3A (AID 1103); conditions: small-molecule microarray binding, fluorescence 635 nm; higher = more signal; note: the record names both GSK3A and GSK3B
[7] = target: Epidermal growth factor receptor (Homo sapiens) (UniProt P00533); experiment: EGFR binders on small-molecule microarrays, primary screen, biochemical, small-molecule microarray, 635 nm fluorescence (AID 1104); conditions: EGFR binding, higher = more signal;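 note: score merges 667 nm emission intensity with spot signal to noise over triplicate slides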
[8] = target: Follistatin-related protein 3 (Homo sapiens) (UniProt O95633); experiment: FSTL3 binders on small-molecule microarrays, primary screen, biochemical, small-molecule microarray, 635 nm fluorescence (AID 1105); conditions: FSTL3 binding, higher = more signal;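 note: score merges emission near 667 nm and signal to noise per printed spot across three slides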
[9] = target: Dickkopf-related protein 1 (Homo sapiens) (UniProt O94907); experiment: DKK1 binders on small-molecule microarrays, primary screen, biochemical, small-molecule microarray, 635 nm fluorescence scan (AID 1106); conditions: DKK1 binding, higher = more signal;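 note: score merges emission near 667 nm with signal to noise over three replicate slides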
[10] = tested on: Inhibin beta A chain (activin A); experiment: INHBA (activin A) binders on microarrays, primary screen, biochemical, small-molecule microarray, 635 nm fluorescence scan (AID 1107); conditions: small-molecule microarray binding, higher = more signal;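 note: mouse activin A protein probed at 4.33 µg/mL on printed slides; score merges bound-protein fluorescence near 667 nm with spot signal-to-noise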
[11] = tested on: Human papillomavirus type 1a protein E7 (residues 44-93); experiment: HPV1a E7 fragment binders on microarrays, primary screen, biochemical, small-molecule microarray, residues 44-93, 635 nm fluorescence (AID 1108); conditions: small-molecule microarray binding, fluorescence 635 nm; higher = more signal;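 note: E7 fragment applied at 1 µg/mL in TBST for 1 h at 4 C; score combines spot fluorescence with its signal to noise ratio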
[12] = modulators of HCV replicon luciferase signal, primary screen, HCV replication inhibitor project, Huh7 cells, luciferase reporter (AID 1109); conditions: 48 h, higher = more signal;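 note: huh7 hepatoma cells harbouring a luciferase neomycin HCV replicon reporter; luciferase luminescence as measure of HCV replicon replication; test concentration not given here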
[13] = target: Left-right determination factor 2 (Homo sapiens) (UniProt O00292); experiment: LEFTY2 binders on small-molecule microarrays, primary screen, biochemical, small-molecule microarray, 635 nm fluorescence scan (AID 1110); conditions: LEFTY2 binding, higher = more signal
[14] = target: Calmodulin-1 (Homo sapiens) (UniProt P0DP23); experiment: CALM1 binders on microarrays, EGTA buffer, profiling panel, biochemical, small-molecule microarray, Cy5-labelled CALM1 (AID 1111); conditions: Cy5-CALM1 binding fluorescence, higher = more signal;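 note: labelled calmodulin applied in Tris saline Tween buffer holding calcium plus EGTA and DTT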
[15] = target: Calmodulin-1 (Homo sapiens) (UniProt P0DP23); experiment: calcium-bound CALM1 binders on microarrays, profiling panel, artefact control for SMM control-protein annotation, biochemical, small-molecule microarray, Cy5-labelled CALM1, plus calcium (AID 1112); conditions: Cy5-CALM1 binding fluorescence, higher = more signal;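 note: score merges spot fluorescence with signal to noise from triplicate slides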
[16] = small-molecule microarray binders of probe aWnt5a, primary screen, biochemical, biotinylated probe, 635/667 nm fluorescence (AID 1113); conditions: higher = more signal;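 note: score merges 667 nm fluorescence intensity with signal-to-noise per printed feature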
[17] = small-molecule microarray binders of probe aShh, primary screen, biochemical, biotinylated probe, 635/667 nm fluorescence (AID 1114); conditions: higher = more signal;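 note: probe is biotin-labelled aShh protein from a stem cell growth factor screen; measures binding of labelled protein to compounds printed on the slide; score merges feature fluorescence at 667 nm with signal-to-noise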
[18] = small-molecule microarray binders of probe aNog, primary screen, biochemical, biotinylated probe, 635/667 nm fluorescence (AID 1115); conditions: higher = more signal;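 note: probe is biotinylated aNog protein used at 0.15 µg/mL for 1 h at 4 C; z-score combines 667 nm fluorescence of each spot with its signal to noise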
[19] = target: Torsin-1A-interacting protein 1 (Homo sapiens) (UniProt Q5JTV8); experiment: LAP1 binders from COS7 cell lysate, primary screen, small-molecule microarray, 635/667 nm fluorescence (AID 1116); conditions: COS7-hLAP1 lysate binding, 635 nm fluorescence, higher = more signal
[20] = target: Alpha-bungarotoxin (Bungarus multicinctus) (UniProt P60615); experiment: alpha-bungarotoxin binders on microarray, profiling panel, artefact control for SMM control protein annotation, biochemical, small-molecule microarray, Alexa647 label, 635/667 nm fluorescence (AID 1117); conditions: alpha-BTX-A647 binding fluorescence, higher = more signal
Sequence of Alpha-bungarotoxin (Bungarus multicinctus) (P60615 whole entry, looked up): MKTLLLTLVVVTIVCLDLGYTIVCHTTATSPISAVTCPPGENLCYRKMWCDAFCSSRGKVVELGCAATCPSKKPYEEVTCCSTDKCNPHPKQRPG

Sequence of Epidermal growth factor receptor (Homo sapiens) (P00533 whole entry, looked up): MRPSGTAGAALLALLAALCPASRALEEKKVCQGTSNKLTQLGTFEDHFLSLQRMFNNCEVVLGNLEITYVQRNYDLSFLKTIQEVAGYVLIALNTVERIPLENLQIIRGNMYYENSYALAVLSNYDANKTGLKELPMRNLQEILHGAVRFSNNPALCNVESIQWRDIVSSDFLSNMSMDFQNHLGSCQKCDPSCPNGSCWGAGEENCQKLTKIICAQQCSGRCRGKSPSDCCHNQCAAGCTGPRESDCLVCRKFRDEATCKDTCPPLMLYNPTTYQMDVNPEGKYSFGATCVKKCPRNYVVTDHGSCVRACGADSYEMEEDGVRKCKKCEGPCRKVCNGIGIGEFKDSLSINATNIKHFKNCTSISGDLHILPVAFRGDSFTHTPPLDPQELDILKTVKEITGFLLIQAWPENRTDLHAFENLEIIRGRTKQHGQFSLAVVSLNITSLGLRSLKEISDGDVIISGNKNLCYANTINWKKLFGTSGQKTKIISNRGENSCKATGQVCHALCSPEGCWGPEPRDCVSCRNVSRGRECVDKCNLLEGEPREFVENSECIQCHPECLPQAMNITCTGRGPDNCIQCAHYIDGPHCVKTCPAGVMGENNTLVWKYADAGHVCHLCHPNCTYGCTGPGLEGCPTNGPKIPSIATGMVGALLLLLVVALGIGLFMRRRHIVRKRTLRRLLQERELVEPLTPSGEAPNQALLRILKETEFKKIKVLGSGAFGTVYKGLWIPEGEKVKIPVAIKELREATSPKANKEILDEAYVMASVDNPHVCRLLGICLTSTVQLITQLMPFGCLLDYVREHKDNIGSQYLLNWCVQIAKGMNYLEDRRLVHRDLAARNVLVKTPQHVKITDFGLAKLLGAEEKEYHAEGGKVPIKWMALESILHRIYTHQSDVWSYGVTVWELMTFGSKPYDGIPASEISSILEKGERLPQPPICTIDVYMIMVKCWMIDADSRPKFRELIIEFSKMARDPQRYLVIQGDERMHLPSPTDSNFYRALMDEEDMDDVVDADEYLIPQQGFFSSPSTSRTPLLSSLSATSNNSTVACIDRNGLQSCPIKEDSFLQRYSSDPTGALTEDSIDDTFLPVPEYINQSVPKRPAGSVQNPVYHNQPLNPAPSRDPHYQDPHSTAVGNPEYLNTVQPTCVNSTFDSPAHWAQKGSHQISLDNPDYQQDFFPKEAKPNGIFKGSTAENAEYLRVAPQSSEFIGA
Sequence of Torsin-1A-interacting protein 1 (Homo sapiens) (Q5JTV8 whole entry, looked up): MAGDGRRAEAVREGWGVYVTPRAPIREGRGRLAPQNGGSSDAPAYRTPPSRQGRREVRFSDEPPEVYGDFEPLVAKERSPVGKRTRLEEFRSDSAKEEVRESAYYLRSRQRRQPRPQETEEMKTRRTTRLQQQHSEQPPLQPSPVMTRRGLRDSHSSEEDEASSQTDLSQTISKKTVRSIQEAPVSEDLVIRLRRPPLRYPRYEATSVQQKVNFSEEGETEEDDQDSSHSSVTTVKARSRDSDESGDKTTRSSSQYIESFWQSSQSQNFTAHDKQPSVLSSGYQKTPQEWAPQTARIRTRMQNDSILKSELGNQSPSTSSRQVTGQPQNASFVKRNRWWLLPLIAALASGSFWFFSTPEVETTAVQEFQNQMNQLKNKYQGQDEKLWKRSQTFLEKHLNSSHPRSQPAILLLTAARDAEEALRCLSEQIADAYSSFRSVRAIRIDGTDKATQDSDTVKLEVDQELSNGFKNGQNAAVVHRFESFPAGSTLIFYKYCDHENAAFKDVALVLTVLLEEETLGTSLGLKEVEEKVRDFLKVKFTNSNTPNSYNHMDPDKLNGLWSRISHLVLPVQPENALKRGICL
Sequence of Dickkopf-related protein 1 (Homo sapiens) (O94907 whole entry, looked up): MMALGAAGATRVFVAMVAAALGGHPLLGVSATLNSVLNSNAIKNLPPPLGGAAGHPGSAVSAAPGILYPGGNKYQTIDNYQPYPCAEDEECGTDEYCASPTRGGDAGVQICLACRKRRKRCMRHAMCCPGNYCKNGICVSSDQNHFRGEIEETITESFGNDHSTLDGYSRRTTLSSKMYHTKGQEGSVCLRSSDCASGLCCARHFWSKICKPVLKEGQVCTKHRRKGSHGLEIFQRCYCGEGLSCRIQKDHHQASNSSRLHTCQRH
Sequence of Fibroblast growth factor 10 (Homo sapiens) (O15520 whole entry, looked up): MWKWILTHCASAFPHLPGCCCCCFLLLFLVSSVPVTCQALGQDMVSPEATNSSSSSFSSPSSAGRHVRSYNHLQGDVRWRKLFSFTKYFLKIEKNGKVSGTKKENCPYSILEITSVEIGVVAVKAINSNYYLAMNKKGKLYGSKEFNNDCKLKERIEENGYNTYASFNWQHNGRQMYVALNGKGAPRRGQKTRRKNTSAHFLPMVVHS
Sequence of Follistatin-related protein 3 (Homo sapiens) (O95633 whole entry, looked up): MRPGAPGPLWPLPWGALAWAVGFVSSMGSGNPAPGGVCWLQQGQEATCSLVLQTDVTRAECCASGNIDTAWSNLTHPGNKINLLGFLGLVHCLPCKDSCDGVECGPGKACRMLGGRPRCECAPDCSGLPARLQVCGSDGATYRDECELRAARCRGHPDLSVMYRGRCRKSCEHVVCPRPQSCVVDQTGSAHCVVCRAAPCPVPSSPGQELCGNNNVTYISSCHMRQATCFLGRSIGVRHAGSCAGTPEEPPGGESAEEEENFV
Sequence of Left-right determination factor 2 (Homo sapiens) (O00292 whole entry, looked up): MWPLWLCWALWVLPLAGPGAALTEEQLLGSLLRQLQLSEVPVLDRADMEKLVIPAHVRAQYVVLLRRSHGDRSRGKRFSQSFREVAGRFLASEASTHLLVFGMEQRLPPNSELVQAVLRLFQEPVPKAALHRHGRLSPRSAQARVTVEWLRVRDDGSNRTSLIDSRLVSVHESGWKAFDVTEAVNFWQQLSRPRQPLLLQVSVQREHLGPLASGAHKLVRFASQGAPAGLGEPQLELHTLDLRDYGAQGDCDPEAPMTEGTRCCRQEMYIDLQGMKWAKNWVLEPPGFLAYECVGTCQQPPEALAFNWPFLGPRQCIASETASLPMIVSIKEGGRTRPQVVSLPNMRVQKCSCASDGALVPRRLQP

| SMILES | composite z-score [1] | composite z-score [2] | composite z-score [3] | z-score [4] | composite z-score [5] | composite z-score [6] | composite z-score [7] | composite z-score [8] | composite z-score [9] | composite z-score [10] | composite z-score [11] | z-score [12] | composite z-score [13] | composite z-score [14] | composite z-score [15] | composite z-score [16] | composite z-score [17] | composite z-score [18] | composite z-score [19] | composite z-score [20] |
| --- | --- | --- | --- | --- | --- | --- | --- | --- | --- | --- | --- | --- | --- | --- | --- | --- | --- | --- | --- | --- |
| C=CCN(C(=O)C1N(c2ccc(CCO)cc2)C(=O)C2C(C(=O)O)C3C=CC21O3)C(C)(C)C (stereo not given) | 1.86 | -0.214 | 1.24 | -1.32 (inactive) | -1.86 | -0.723 | -3.08 | -2.73 | -4.35 | -1.06 | -0.266 | 0.333 | -2.38 | -0.428 | 0.966 | -0.287 | -0.27 | -0.219 | 1.71 | -2.69 |
| COCCOC(=O)N1C(=O)[C@@]2(c3cc(C#CCCO)ccc31)[C@H](C(=O)N1CCCCCCC1)[C@H]1C(=O)O[C@H](c3ccccc3)[C@H](c3ccccc3)N1[C@@H]2c1ccc(O)cc1 | 1.46 | 1.53 | 1.19 | -1.15 (inactive) | 0.494 | 1.28 | 0.292 | 1.3 | 0.4 | 1.27 | 1.02 | -1.18 | 0.383 | 2.14 | 0.719 | 0.0775 | 0.814 | 0.916 | 2.56 | 1.45 |
| C=CC[C@]1(C(=O)N2CCCCC2)N=C(c2ccc(OCCCO)cc2)O[C@H]1c1ccccc1N=[N+]=[N-] | 1.55 | 1.26 | 1.42 | -0.461 (inactive) | 0.975 | 1.27 | 0.292 | 1.3 | -0.0913 | 1.06 | 0.796 | -0.668 | 0.218 | 2.16 | 0.994 | 0.0327 | 0.195 | -0.174 | 1.85 | 2.28 |
| C=CCNC(=O)[C@H]1[C@@H]2C(=O)O[C@@H](c3ccccc3)[C@@H](c3ccccc3)N2[C@@H](c2ccc(O)cc2)[C@]12C(=O)Nc1ccc(C#CCNC(N)=O)cc12 | 1.5 | 0.24 | 0.262 | -0.335 (inactive) | -0.327 | -0.304 | -0.856 | -1.03 | -0.351 | 0.323 | 0.0632 | 0.567 | -0.84 | -0.439 | -0.0701 | -0.161 | -0.467 | 0.0863 | 0.239 | 0.543 |
| NC(=O)NCC#Cc1ccc2c(c1)[C@]1(C(=O)N2)[C@H](c2ccccc2OCCO)N2[C@H](c3ccccc3)[C@H](c3ccccc3)OC(=O)[C@H]2[C@@H]1C(=O)N1CCN(c2ncccn2)CC1 | 0.722 | 0.0815 | 0.542 | 0.222 (inactive) | 0.651 | 0.814 | 0.251 | 0.844 | 0.133 | 1.25 | 1.4 | -0.729 | 0.235 | 0.427 | 0.263 | -0.124 | 0.399 | -0.582 | 1.04 | 0.959 |
| COC(=O)C[C@H]1O[C@]2(C(=O)N(Cc3ccccc3)c3ccc(I)cc32)[C@@H](C)[C@@H]1[Si](C)(C)c1ccc(OC)cc1 | -0.237 | 0.19 | 0.533 | -0.853 (inactive) | 0.0095 | -1.19 | -0.398 | -0.192 | -0.524 | 0.413 | -1.02 | 0.486 | -0.0651 | 0.267 | 0.286 | -0.0462 | 0.0062 | -0.208 | -0.267 | 0.13 |
| COCCOC(=O)N1C(=O)[C@@]2(c3ccccc31)[C@H](C(=O)N1CCc3cc(OC)c(OC)cc3C1)[C@H]1C(=O)O[C@H](c3ccccc3)[C@H](c3ccccc3)N1[C@@H]2c1ccccc1OCCO | 1 | 0.401 | 0.339 | -0.237 (inactive) | 0.626 | 1.28 | 0.329 | 0.606 | 0.214 | 0.635 | 0.583 | -1.51 | 0.284 | 1.25 | 0.868 | -0.124 | 0.319 | 0.185 | 0.987 | 2.42 |
| O=C(CS)NCCCCCNC(=O)[C@H]1C[C@H]2C(=O)N[C@@H](Cc3ccccc3)C(=O)N2[C@H]1c1ccc(O)cc1 | 1.26 | 0.27 | 0.299 | -0.876 (inactive) | 0.702 | 1.29 | 0.957 | 0.566 | 1.25 | 0.456 | 0.151 | -0.488 | 0.406 | 0.741 | 0.748 | -0.0977 | 0.184 | 0.185 | 0.792 | 3 |
| CCCC[C@H]1OB(O)C[C@H]2C1=C(COC)C[C@H]1C(=O)N(Cc3ccccc3)C(=O)[C@H]12 | -0.0105 | 0.0752 | -0.0346 | -1.27 (inactive) | 0.78 | 0.261 | 0.013 | 1.1 | 0.0988 | 0.223 | -0.0721 | 0.202 | 0.313 | 0.188 | -0.0421 | -0.0327 | -0.0904 | 0.0649 | 0.25 | 0.526 |
| COCCCNC(=O)[C@@]1(c2ccc([N+](=O)[O-])cc2)CC(=O)N(C2CCCCC2)[C@@H]1c1ccc(CO)cc1 | -0.463 | -0.86 | -0.67 | -0.748 (inactive) | 0.316 | 0.296 | -0.0545 | -0.186 | -0.296 | -0.395 | 0.361 | -0.558 | -0.256 | -0.702 | -0.762 | -0.418 | -0.8 | -0.811 | -0.218 | -0.374 |
| CO[C@@H]1COC(=O)CC=C[C@H](C)COC(=O)[C@H](Cc2ccccc2)NC(=O)CC=C[C@H]1C | 0.534 | -1.19 | -1.74 | -0.912 (inactive) | 0.472 | 0.622 | 1.03 | 1.25 | 2.22 | 1.36 | -0.416 | 1.06 | 1.31 | -1.59 | -2.38 | -0.288 | 0.0048 | -0.547 | -0.0955 | -1.36 |
